Measurements: PubChem BioAssay (EPA / NIEHS)
Results filed as inconclusive are left out. Active and inactive are the calls of the source. How the source made its calls: active means hit-call score of the fitted dose curve at least 0.9, where 1 is the maximum; inconclusive means response in the unintended direction; inactive means score below 0.9.

Assay: ACEA_ER_80hr: ACEA Biosciences xCELLigence Real-Time Cell Analysis on Estrogen Receptor Agonism for Proliferation (AID 2282667)
Settings: T47D proliferation, impedance (xCELLigence), 80 h
Experimental: ACEA_ER is a cell-based, single-readout assay that uses T47D, a human breast cell line, with measurements taken at 80 hours after chemical dosing in a 96-well plate, although TO2 (mc0.srcf) used a 384-well plate. Differences in plate size can be ignored given data normalization.ACEA_ER_80hr is one of two assay component(s) measured or calculated from the ACEA_ER assay. It is designed to make measurements of real-time cell-growth kinetics, a form of growth reporter, as detected with electrical impedance signals by Real-Time Cell Electrode Sensor (RT-CES) technology.Data from the assay component ACEA_ER_80hr was analyzed into 1 assay endpoint. This assay endpoint, ACEA_ER_80hr_Positive, was analyzed in the positive analysis fitting direction relative to DMSO as the negative control and baseline of activity. Using a type of growth reporter, measures of the cells for gain-of-signal activity can be used to understand the signaling at the pathway-level as they relate to the gene ESR1. Furthermore, this assay endpoint can be referred to as a primary readout, because this assay has produced multiple assay endpoints where this one serves a signaling function. To generalize the intended target to other relatable targets, this assay endpoint is annotated to the nuclear receptor intended target family, where the subfamily is steroidal.
The xCELLigence system Multi-E-Plate stations were used to measure the time-dependent response to chemicals. Each compound was tested in an eight-point, 1:4 serial dilution series starting at a maximum final concentration of 100 uM. A maximum starting concentration of 0.5% DMSO was present in the 100 uM chemical samples and was diluted along with the test article dilution series. The screen was performed in biological duplicate using two separate, 96-well, E-Plates 96 for each dilution series (n = 2). Positive controls (MG132 and E2) and a negative control (assay media) were tested in quadruplicate on each testing plate. […] Reference compounds were tested with 8 concentrations with 1:5 serial dilutions. All screening was carried out by ACEA Biosciences, Inc. (San Diego, CA). T-47D cells purchased from ATCC were maintained in RPMI1640 media supplemented with 10% characterized fetal bovine serum (FBS). […] Cells were then detached and seeded in E-Plates 96 in assay medium. After overnight monitoring of growth once every hour, compounds were added to […] cells and remained in the medium until the end of the experiment. Cellular responses were then recorded once every 5 min for the first 5 h, and once every hour for an additional 100 h.

SMILES	outcome
CC(C)=CC1C(C(=O)OCc2coc(Cc3ccccc3)c2)C1(C)C (stereo not given)	inactive
CS(=O)(=O)c1cc(C(F)(F)F)ccc1C(=O)c1cnoc1C1CC1	inactive
Cc1c(COC(=O)[C@@H]2[C@H](/C=C(\Cl)C(F)(F)F)C2(C)C)cccc1-c1ccccc1	inactive
N#CN=C1SCCN1Cc1ccc(Cl)nc1	inactive
CC1(C)C(C(=O)OC(C#N)c2cccc(Oc3ccccc3)c2)C1(C)C (stereo not given)	inactive
Nc1c(Cl)c(Cl)nc(C(=O)O)c1Cl	inactive
Cc1cc(C)nc(Nc2ccccc2)n1	inactive
Cc1ccc(N=CN(C)C=Nc2ccc(C)cc2C)c(C)c1	inactive
C=C(C)CN(CC)c1c([N+](=O)[O-])cc(C(F)(F)F)cc1[N+](=O)[O-]	inactive
CCNP(=S)(OC)O/C(C)=C/C(=O)OC(C)C (stereo not given)	inactive
O=c1n(Cl)c(=O)n(Cl)c(=O)n1Cl	inactive
Nc1cnn(-c2ccccc2)c(=O)c1Cl	inactive
CCSC(=O)N1CCCCCC1	inactive
CC1(C)CON(Cc2ccccc2Cl)C1=O	inactive
CCOc1nc(C(Cl)(Cl)Cl)ns1	inactive
CC(C)Oc1cccc(NC(=O)c2ccccc2C(F)(F)F)c1	inactive
CC1(C)C(C=C(Cl)Cl)C1C(=O)OC(C#N)c1cccc(Oc2ccccc2)c1 (stereo not given)	inactive
CC(C)N1C(=O)N(c2ccccc2)CSC1=NC(C)(C)C	inactive
CCOP(=O)(OCC)Oc1nc(Cl)c(Cl)cc1Cl	inactive
COc1cc(Cl)c(OC)cc1Cl	inactive

SMILES	outcome
Cc1cnc(C2=NC(C)(C(C)C)C(=O)N2)c(C(=O)O)c1 (stereo not given)	inactive
Cc1nc(N(C)C)nc(OC(=O)N(C)C)c1C	inactive
CSC(=O)c1c(C(F)F)nc(C(F)(F)F)c(C(=O)SC)c1CC(C)C	inactive
CCCCC(C#N)(Cn1cncn1)c1ccc(Cl)cc1 (stereo not given)	inactive
CCN(CC)c1nc(C)cc(OP(=S)(OC)OC)n1	inactive
CNC(=O)Oc1cccc2ccccc12	inactive
COP(=O)(OC)O/C(C)=C/C(=O)N(C)C	inactive
CCOc1nc(F)cc2nc(S(=O)(=O)Nc3c(Cl)cccc3Cl)nn12	inactive
O=C(O)c1c(Cl)ccc2cc(Cl)cnc12	inactive
CCCCOCN(C(=O)CCl)c1c(CC)cccc1CC	inactive
COC(=O)NS(=O)(=O)c1ccc(N)cc1	inactive
COCc1cnc(C2=NC(C)(C(C)C)C(=O)N2)c(C(=O)O)c1 (stereo not given)	inactive
CC(C)Nc1nc(Cl)nc(NC(C)C)n1	inactive
O=C1C2CC=CCC2C(=O)N1SC(Cl)(Cl)Cl (stereo not given)	inactive
O=C(Nc1ccccc1-c1ccc(Cl)cc1)c1cccnc1Cl	inactive
C=CCOC(=O)C(C)(C)OC(=O)c1cc(-n2c(=O)cc(C(F)(F)F)n(C)c2=O)ccc1Cl	inactive
Nc1c(Cl)c(F)nc(OCC(=O)O)c1Cl	inactive
CCNC(=O)NC(=O)C(C#N)=NOC	inactive
COC(=O)NC(=S)Nc1ccccc1NC(=S)NC(=O)OC	inactive
COCC(C)N(C(=O)CCl)c1c(C)csc1C (stereo not given)	inactive
